Experimental data as given in PubChem BioAssay (EPA / NIEHS).
Inconclusive results are not listed. The source made the active and inactive calls. The calls were made as follows: active = hit-call score of the fitted dose curve at least 0.9, where 1 is the maximum; inconclusive = response in the unintended direction; inactive = score below 0.9.

Read-out: Cytochrome P450 2C19 (Homo sapiens) (UniProt P33261)
Experiment: CLD_CYP2C19_24hr: CellzDirect (CLD) Gene Expression Assay for xenobiotic metabolism (CYP2C19) at 24 hours (AID 2283687);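 also: activity means mRNA induction above DMSO vehicle baseline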
Procedure, shortened: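 CYP2C19 mRNA was quantified by qNPA chemiluminescence after 24 h of daily dosing of cultured human primary hepatocytes from two donors; vehicle was 0.2% DMSO, and increases over DMSO baseline were fitted.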

Cytochrome P450 2C19 (Homo sapiens), sequence (P33261 whole entry, looked up): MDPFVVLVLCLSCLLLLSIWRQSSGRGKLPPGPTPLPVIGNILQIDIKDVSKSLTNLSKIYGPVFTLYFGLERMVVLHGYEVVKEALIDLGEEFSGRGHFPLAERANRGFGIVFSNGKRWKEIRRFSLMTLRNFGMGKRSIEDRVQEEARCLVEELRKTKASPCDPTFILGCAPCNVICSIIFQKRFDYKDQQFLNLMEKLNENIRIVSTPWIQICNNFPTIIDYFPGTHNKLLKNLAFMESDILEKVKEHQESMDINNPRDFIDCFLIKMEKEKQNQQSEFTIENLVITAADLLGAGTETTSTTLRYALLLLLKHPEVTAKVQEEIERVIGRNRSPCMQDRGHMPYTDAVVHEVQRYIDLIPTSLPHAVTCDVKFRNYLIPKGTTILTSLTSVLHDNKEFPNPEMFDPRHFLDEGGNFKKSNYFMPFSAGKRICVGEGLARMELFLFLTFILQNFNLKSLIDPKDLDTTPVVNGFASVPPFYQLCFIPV

Compound | outcome
Cc1cc(C)nc(NC(=O)NS(=O)(=O)c2ccccc2C(=O)OC2COC2)n1 | inactive
CCc1ccc(C(=O)NN(C(=O)c2cc(C)cc(C)c2)C(C)(C)C)cc1 | inactive
CCOc1nc(NC)nc(NC(=O)NS(=O)(=O)c2ccccc2C(=O)OC)n1 | inactive
COC(=O)c1ccccc1S(=O)(=O)NC(=O)N(C)c1nc(C)nc(OC)n1 | inactive
Cc1[nH]c(=O)n(C(C)(C)C)c(=O)c1Cl | inactive
O=[N+]([O-])/N=C1\NCCN1Cc1ccc(Cl)nc1 | inactive
COc1cc(OC)nc(NC(=O)NS(=O)(=O)c2cc(NC=O)ccc2C(=O)N(C)C)n1 | inactive
O=C(O)CCCOc1ccc(Cl)cc1Cl | inactive
O=C(O)COc1ccc(Cl)cc1Cl | inactive
Oc1ccc(Cl)cc1Cc1ccccc1 | inactive
CCS(=O)(=O)c1cccnc1S(=O)(=O)NC(=O)Nc1nc(OC)cc(OC)n1 | inactive
CC(C)OC(=O)Nc1cccc(Cl)c1 | inactive
ClC1C(Cl)C(Cl)C(Cl)C(Cl)C1Cl (centres undefined) | inactive
CC1(C)C(C=C(Cl)Cl)C1C(=O)OC(C#N)c1ccc(F)c(Oc2ccccc2)c1 (centres undefined) | inactive
